The results in this text go back to PubChem BioAssay (Tox21).

A short description of test [1]: qHTS assay to identify small molecule antagonists of the estrogen related receptor (ERR) signaling pathway from Tox21 library - cell viability counter screen (AID 1224834). Further: nearly all actives have a fitted effect of over 30% in size. Further: potency means the concentration at half of the fitted maximal effect. The method, boiled down:
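Fluorescence from CellTiter-Fluor gives the viability read-out, taken 30 min after reagent addition. Before that, ERR cells seeded 6 h earlier were incubated with compounds for 17.5 h at 37 C.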
(In general: Quantitative high-throughput screening tests each substance at several concentrations.)

The target in test [2] is Luciferin 4-monooxygenase (Photinus pyralis) (UniProt P08659). Kind of test: qHTS assay to identify small molecule inhibitors of firefly luciferase (AID 1224835). Further: nearly all actives have a fitted effect of over 25% in size. Further: potency means the concentration at half of the fitted maximal effect. The method, boiled down: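 Biochemical qHTS: compounds run as interplate titrations against purified firefly enzyme, with D-luciferin and ATP each at its KM concentration. Light output recorded by CCD imaging.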

Test [3] in a line: qHTS assay to identify small molecule agonists of the constitutive androstane receptor (CAR) signaling pathway - cell viability counter screen (AID 1224836). Further: nearly all actives have a fitted effect of over 45% in size. The procedure, abridged:
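Counter screen multiplexed with the CAR reporter readout: HepG2 cells co-transfected with hCAR and the CYP2B6-2.2kb construct receive a 15-concentration compound series and 0.75 uM PK11195 (final), then CellTiter-Fluor fluorescence is read after 23 h.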

The nature of test [4]: qHTS assay to identify small molecule antagonists of the constitutive androstane receptor (CAR) signaling pathway - cell viability counter screen (AID 1224837). Further: nearly all actives have a fitted effect of over 45% in size. The procedure, abridged: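 HepG2-CYP2B6-hCAR cells, 2500/well, 4 hr pre-incubation; compound titration, 15 conc.; CITCO 50 nM final; 23 hr, 37 C/5% CO2; CellTiter-Fluor, fluorescence intensity.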
Test [5] has as its target Nuclear receptor subfamily 1 group I member 3 (Homo sapiens) (UniProt Q14994). Kind of test: qHTS assay to identify small molecule antagonists of the constitutive androstane receptor (CAR) signaling pathway (AID 1224838).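 Further: HepG2 cells stably expressing hCAR with CYP2B6 luciferase reporter stimulated by CITCO; nearly all actives have a fitted effect of over 40% in size.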 The procedure, abridged: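 HepG2-CYP2B6-hCAR cells; 4 h pre-incubation; cpd (15 conc) + CITCO 50 nM final; 24 h, 37 C/5% CO2; ONE-Glo, luminescence.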

The target is the same in test [6]. Kind of test: qHTS assay to identify small molecule agonists of the constitutive androstane receptor (CAR) signaling pathway (AID 1224839). Further: nearly all actives have a fitted effect of over 15% in size. The procedure, abridged: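 A 15-concentration quantitative screen uses HepG2 cells co-transfected stably with human CAR and CYP2B6-2.2kb reporter. Treatment lasts 24 h with 0.75 uM PK11195 final present; ONE-Glo luminescence is the signal.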

Test [7] can be described thus: qHTS assay to identify small molecule antagonists of the estrogen related receptor signaling pathway with the pleiotropic PPARgamma coactivator (PGC) from Tox21 10K library - cell viability counter screen (AID 1224840; active means well fitted cell-killing curve with a large enough effect in the repeat runs, not every such curve was filed as active; further: nearly all actives have a fitted effect of over 40% in size). The method, boiled down: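 PGC/ERR cells, 2,000/well; 6 h pre-incubation 37 C/5% CO2; cpd in DMSO via pin tool; 17.5 h 37 C; CellTiter-Fluor, 30 min; fluorescence.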

A short description of test [8]: qHTS assay to identify small molecule agonists of the hypoxia (HIF-1) signaling pathway - cell viability counter screen (AID 1224844; calls by dose curve; further: nearly all actives have a fitted effect of over 50% in size; further: potency means the concentration at half of the fitted maximal effect). The procedure, abridged:
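ME-180 HRE-bla cells, 2,000/well, 0.5% dialyzed FBS; 5 hr settle, 17 hr compound at 37C/5% CO2; CCF4-AM reporter read first, then CellTiter-Glo luminescence after 30 min RT.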

Test [9] can be described thus: qHTS assay to identify small molecule agonists of H2AX (AID 1224845; active means well fitted activation curve with a large enough effect in the signal ratio in the repeat runs, not every such curve was filed as active; the % refers to the signal ratio). The method, boiled down: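 Wild-type CHO-K1 cells, plated overnight, exposed 3hr at 37C to 15 concentrations (0.76% DMSO final). Lysed, then HTRF anti-pH2AX (S139) cryptate and anti-H2AX-d2 antibodies, 24 hr room temperature; 665/620 nm emission read.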
Test [10] is described as follows: qHTS assay to identify small molecule agonists of the hypoxia (HIF-1) signaling pathway (AID 1224846; active means well fitted activation curve with a large enough effect in the signal ratio in the repeat runs, not every such curve was filed as active; the % refers to the signal ratio). The procedure, abridged: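 Cell line: CellSensor HRE-bla ME-180; 2,000 cells/well; 0.5% dialyzed FBS; 5 h preincubation; DMSO compound pin transfer; 17 h, 37C, 5% CO2; CCF4-AM added; bla FRET signal scored for activation.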
Test [11] in a line: qHTS assay to identify small molecule agonists of H2AX - cell viability counter screen (AID 1224847; calls by dose curve; further: top concentration of the series differs between compounds; nearly all actives have a fitted effect of over 30% in size). The method, boiled down:
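We seed wild-type CHO-K1 cells overnight, treat them for 3 hr at 37C with compounds in 15-concentration series, and quantify remaining viability by CellTiter-Glo luminescence.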

Test [12] is described as follows: qHTS RealTime-Glo MT Cell Viability Assay in HepG2 cells - 24 hour (AID 1224867). Further: nearly all actives have a fitted effect of over 50% in size. The procedure, abridged: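 HepG2 suspension premixed with RealTime-Glo reagents is plated at 600 cells per well and left 5 h at 37 C/5% CO2. Compounds in DMSO then go in, and bioluminescence reflecting viable cell number is recorded over 40 h.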
Test [13] in a line: qHTS RealTime-Glo MT Cell Viability Assay in HEK293 cells - 32 hour (AID 1224868). Further: nearly all actives have a fitted effect of over 50% in size. Further: potency means the concentration at half of the fitted maximal effect. The method, boiled down:
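Reads taken at 0, 8, 16, 24, 32 and 40 h from the same wells. HEK293 cells (600/well) carried RealTime-Glo reagents from seeding, with compound added after a 5 h settle at 37 C.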

The nature of test [14]: A CellTox Green Cytotoxicity Assay to monitor cytotoxicity in HEK293 cells - 0 hour (AID 1224869). Further: nearly all actives have a fitted effect of over 50% in size. The method, boiled down:
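Nonlytic real-time cytotoxicity: HEK293 + CellTox Green reagent plated, 5 h preincubation, pintool compound addition (23 nL in DMSO), 37 C for 40 h, fluorescence measured at successive time points.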

Test [15] in a line: qHTS RealTime-Glo MT Cell Viability Assay in HepG2 cells - 40 hour (AID 1224870). Further: nearly all actives have a fitted effect of over 50% in size. The method, boiled down:
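HepG2 cells (600/well) mixed with RealTime-Glo MT reagent, settled 5 h at 37 C/5% CO2 before compound addition. Nonlytic NanoLuc luminescence from viable-cell prosubstrate reduction read repeatedly during 40 h treatment at 37 C.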

Test [16] can be described thus: qHTS assay to identify small molecule antagonists of the estrogen related receptor signaling pathway with the pleiotropic PPARgamma coactivator (PGC) from Tox21 10K library (AID 1224841; call rule not given here). The method, boiled down:
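PGC/ERR cell line, 2,000 cells/well; 6 h pre-incubation 37 C/5% CO2; compounds (DMSO) pinned in; 18 h, 37 C; One-Glo, 30 min RT; luminescence.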

Test [17] is described as follows: qHTS assay to identify small molecule agonists of the estrogen related receptor signaling pathway with the pleiotropic PPARgamma coactivator (PGC) from Tox21 10K library (AID 1224842). Further: nearly all actives have a fitted effect of over 15% in size. The method, boiled down:
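PGC/ERR reporter cell line, 2,000 cells per well, incubated 6 h at 37 C before 23 nL compound in DMSO was added. After 18 h at 37 C, One-Glo luminescence read following 30 min at room temperature.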

The target in test [18] is Thyrotropin receptor (Homo sapiens) (UniProt P16473). Kind of test: qHTS assay to identify small molecule agonists of the thyroid stimulating hormone receptor (TSHR) signaling pathway (AID 1224843; calls by dose curve; further: nearly all actives have a fitted effect of over 45% in size). The method, boiled down: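 TSHR-HEK293 cells in agonist mode, 30 min room-temperature step, then cAMP measured by competitive HTRF (cAMP-d2 with anti-cAMP cryptate) after 1 h at room temperature. Tested at 15 concentrations in triplicate.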

Test [19] in a line: qHTS assay to identify small molecule antagonists of the estrogen related receptor (ERR) signaling pathway from Tox21 library (AID 1224848). Further: nearly all actives have a fitted effect of over 50% in size. The method, boiled down: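 ERR reporter cell line (from NTP) seeded 2,000 cells/well, rested 6 h at 37 C/5% CO2, then pin-dosed with compounds in DMSO. After 18 h at 37 C, ONE-Glo added; luminescence read after 30 min at room temperature.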

The nature of test [20]: qHTS assay to identify small molecule agonists of the estrogen related receptor (ERR) signaling pathway from Tox21 library (AID 1224849; calls by dose curve; further: nearly all actives have a fitted effect of over 15% in size). The conditions noted are these: ERR reporter cell line, ONE-Glo luciferase, 18 h; at 92.4 µM (top of the series). The procedure, abridged:
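ERR cells, 6 h pre-incubation 37 C/5% CO2; cpd in DMSO pinned; 18 h 37 C; ONE-Glo added, 30 min RT; luminescence read. Agonist mode, qHTS.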

Several values for one entry are separate records, joined by “and”; a condition that tells them apart may be missing. Identical values can stand only once. Records with an inconclusive call do not appear. A structure can be active in one record and inactive in another. Activity calls are given as the source filed them. Unless noted, the call rests on the fitted dose curve; in most records, active means well fitted curve in the direction sought with a large enough effect in the repeat runs; inconclusive means weak or mixed curves; inactive means no such curve, though single readings can be large; an effect the other way counts as inactive or inconclusive.
On the % scale 0 is the no-effect control and ±100 the full control effect.

Luciferin 4-monooxygenase (Photinus pyralis), sequence (P08659 whole entry, looked up): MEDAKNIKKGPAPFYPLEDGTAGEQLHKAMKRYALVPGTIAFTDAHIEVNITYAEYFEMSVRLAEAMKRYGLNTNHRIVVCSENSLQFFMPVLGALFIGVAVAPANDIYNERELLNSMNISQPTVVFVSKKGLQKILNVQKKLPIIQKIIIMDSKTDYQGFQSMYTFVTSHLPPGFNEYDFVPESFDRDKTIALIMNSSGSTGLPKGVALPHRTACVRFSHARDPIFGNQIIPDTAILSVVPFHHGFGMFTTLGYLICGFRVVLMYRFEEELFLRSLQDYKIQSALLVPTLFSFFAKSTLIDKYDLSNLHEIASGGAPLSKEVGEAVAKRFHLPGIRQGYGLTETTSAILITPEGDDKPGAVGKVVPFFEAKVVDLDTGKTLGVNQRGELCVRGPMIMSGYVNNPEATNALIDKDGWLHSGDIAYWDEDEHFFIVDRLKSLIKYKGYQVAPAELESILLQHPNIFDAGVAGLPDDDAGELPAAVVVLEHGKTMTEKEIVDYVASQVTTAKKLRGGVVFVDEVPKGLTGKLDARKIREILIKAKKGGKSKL
Thyrotropin receptor (Homo sapiens), sequence (P16473 whole entry, looked up): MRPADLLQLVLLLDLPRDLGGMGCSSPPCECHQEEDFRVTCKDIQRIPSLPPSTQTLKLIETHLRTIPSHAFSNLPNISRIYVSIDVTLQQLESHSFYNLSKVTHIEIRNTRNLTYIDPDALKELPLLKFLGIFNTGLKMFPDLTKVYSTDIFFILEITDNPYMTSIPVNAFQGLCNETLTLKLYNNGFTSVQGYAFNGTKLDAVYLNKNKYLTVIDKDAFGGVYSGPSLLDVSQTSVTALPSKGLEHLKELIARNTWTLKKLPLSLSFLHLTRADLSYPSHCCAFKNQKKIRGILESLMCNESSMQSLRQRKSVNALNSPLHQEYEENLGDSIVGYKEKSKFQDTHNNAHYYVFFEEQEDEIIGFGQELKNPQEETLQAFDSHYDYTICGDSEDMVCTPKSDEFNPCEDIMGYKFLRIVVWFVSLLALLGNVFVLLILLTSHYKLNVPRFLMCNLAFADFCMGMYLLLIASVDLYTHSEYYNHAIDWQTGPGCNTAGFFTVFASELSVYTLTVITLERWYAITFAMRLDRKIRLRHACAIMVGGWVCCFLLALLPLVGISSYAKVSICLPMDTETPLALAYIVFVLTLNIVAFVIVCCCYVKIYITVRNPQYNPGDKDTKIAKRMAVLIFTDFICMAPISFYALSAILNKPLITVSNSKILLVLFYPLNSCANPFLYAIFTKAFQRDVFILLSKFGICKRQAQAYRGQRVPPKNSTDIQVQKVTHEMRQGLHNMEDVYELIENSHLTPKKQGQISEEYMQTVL
Nuclear receptor subfamily 1 group I member 3 (Homo sapiens), sequence (Q14994 whole entry, looked up): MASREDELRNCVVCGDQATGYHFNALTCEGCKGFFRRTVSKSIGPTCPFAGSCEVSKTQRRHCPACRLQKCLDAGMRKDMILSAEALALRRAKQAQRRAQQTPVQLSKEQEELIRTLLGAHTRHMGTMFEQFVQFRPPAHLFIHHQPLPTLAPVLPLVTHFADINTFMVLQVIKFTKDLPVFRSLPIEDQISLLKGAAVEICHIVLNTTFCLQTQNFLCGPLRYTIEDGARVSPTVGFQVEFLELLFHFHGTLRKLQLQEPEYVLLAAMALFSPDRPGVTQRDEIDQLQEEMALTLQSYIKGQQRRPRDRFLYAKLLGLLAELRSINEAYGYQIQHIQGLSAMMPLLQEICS

`C=CC(=O)NC(C)(C)CC(C)=O`: the Potency entry in test [1], in test [2], in [3], in test [4], in test [5] and in [6] was “inactive” each time. For the same compound, the Potency entry in test [7], in [8], in [9], in [11], in test [12] and in [13] was “inactive” each time. Further, the Potency result in [14] and in [15] was “inactive” throughout. Also, the result in [10] was inactive.

On to `NCCc1cc(O)c(O)cc1O`, for which the Potency entry in test [1], in [2], in test [3], in [4], in [5] and in test [6] was “inactive” each time. The Potency result in [7], in test [8], in [11], in test [12], in [13] and in [14] was “inactive” in each case. Besides, in [15], the Potency entry is “inactive”. In addition, the compound was classed as inactive in test [10].

On to `C=CCOCC1CO1` (stereo unspecified), for which the Potency entry in test [1], in [2], in test [3], in test [4], in test [5] and in test [6] was “inactive” each time. Besides, the Potency entry in test [7], in [16], in test [17], in [18], in [8] and in test [9] was “inactive” each time. The Potency entry in test [11], in test [19], in [12], in [13], in [14] and in test [15] was “inactive” throughout. In addition, the outcome in test [10] was inactive. In addition, the activity change, positive = activation in test [20] is -3.54% (inactive).

In the case of `COCc1cnc(C2=NC(C)(C(C)C)C(=O)N2)c(C(=O)O)c1` (stereo unspecified), the Potency result in [1], in test [2], in [3], in [4], in [5] and in test [6] was “inactive” each time. Moreover, the Potency result in test [7], in [8], in [9], in test [13], in [14] and in [15] was “inactive” each time. The compound was classed as inactive in test [10].

With `Nc1cc(Cl)cc(C(=O)O)c1Cl`, the Potency result in test [1], in test [2], in test [3], in [4], in test [5] and in [6] was “inactive” in each case. In addition, the Potency entry in test [16], in [17], in [8], in [9], in test [11] and in test [19] was “inactive” throughout. Also, the Potency result in test [12], in [13], in [14] and in test [15] was “inactive” throughout. Besides, the compound was classed as inactive in [10]. Further, the activity change, positive = activation in test [20] is 4.39% (inactive) and 3.97% (inactive).

For `Cc1ccc2c(C)cccc2c1`, the Potency result in [1], in test [2], in test [3], in test [4], in test [5] and in [6] was “inactive” in each case. Moreover, the Potency entry in test [7], in test [18], in test [9], in test [11], in test [12] and in [13] was “inactive” in each case. In addition, the Potency result in [14] and in test [15] was “inactive” each time. In addition, the compound was called inactive in [10].

Turning to `CCC(C)Cl` (stereo unspecified), the Potency entry in test [1], in test [2], in test [3], in test [4], in test [5] and in test [6] was “inactive” each time. In addition, the Potency result in [18], in [8], in test [9], in test [11], in [12] and in test [13] was “inactive” each time. The Potency result in [14] and in [15] was “inactive” throughout. Besides, the result in test [10] was inactive.

For `CN1C[C@H](C(=O)N[C@]2(C)O[C@@]3(O)[C@@H]4CCCN4C(=O)[C@H](Cc4ccccc4)N3C2=O)C=C2c3cccc4[nH]cc(c34)C[C@H]21`, the Potency in test [1] was 24.4 µM (active) and 9.01 µM (active); in test [2], 40.1 µM (active); in test [8], 24.7 µM (active) and 14.4 µM (active); in [13], 27.7 µM (active) and inactive. Further, the Potency result in [3], in test [4], in test [5], in test [6], in test [7] and in test [11] was “inactive” each time. Moreover, in test [14], the Potency result was “inactive”.
